In PubChem BioAssay AID602244 (Sanford-Burnham Center for Chemical Genomics, 2012):
Among all 360,000 compounds or so, about 1,300 (0.36%) were called active. No stated cut-off is given here; in the data, active means inhibition above about 34% (passing the limit was not always enough); inactive means the rest. What follows is part of a selection rich in actives, with near analogues and random picks from the rest.

These compounds were tested against C-X-C chemokine receptor type 6 (Homo sapiens) (UniProt O00574) (assay: blockade of CXCL16-induced CXCR6 beta-arrestin recruitment – cell-based, luminescence, CHO-K1 PathHunter, 1536-well, primary screen (AID 602244;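 further: antagonist mode with CXCL16 agonist at 10 nM final; 0% = 10 nM CXCL16 with DMSO and 100% = unstimulated wells without agonist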)). Details: at 20 µM, stronger effect = higher value.
Chain of C-X-C chemokine receptor type 6 (Homo sapiens) (O00574 whole entry, looked up): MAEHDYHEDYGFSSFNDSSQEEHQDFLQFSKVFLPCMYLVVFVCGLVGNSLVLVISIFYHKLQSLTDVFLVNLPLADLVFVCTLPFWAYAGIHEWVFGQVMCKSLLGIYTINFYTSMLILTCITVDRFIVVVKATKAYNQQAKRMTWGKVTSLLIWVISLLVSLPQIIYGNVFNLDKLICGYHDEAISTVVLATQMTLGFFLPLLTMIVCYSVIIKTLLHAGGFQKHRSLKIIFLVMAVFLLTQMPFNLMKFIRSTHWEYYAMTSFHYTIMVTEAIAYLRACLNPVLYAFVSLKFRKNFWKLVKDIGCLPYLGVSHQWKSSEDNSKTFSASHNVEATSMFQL

Compound | inhibition
Cc1cccc(C(=O)Nc2ccc(Oc3cnccn3)cc2)c1 | 1.5% (inactive)
CC(=O)c1ccc(S(=O)(=O)N(C)CCCC(=O)N(C)Cc2ccccc2F)cc1 | 0.4% (inactive)
COc1cc(C(C)=O)ccc1OC(=O)CN1C(=O)c2ccccc2C1=O | 1.2% (inactive)
Cc1cc(/C=C2/SC(=O)N(CC(=O)OC(C)C)C2=O)c(C)n1C | 1.9% (inactive)
CCN(CC)CCn1c(/N=C/c2cc(Br)ccc2O)nc2ccccc21 | 0.9% (inactive)
COc1ccccc1-c1cc(NC(C)=O)c2ncc(-c3ccc(F)cc3)n2c1 | 8.7% (inactive)
Cc1noc(C)c1CSCC(=O)N(CCC(C)C)c1c(N)n(Cc2ccccc2)c(=O)[nH]c1=O | 2.5% (inactive)
CC(C)c1ccc(S(=O)(=O)N2CCC3(CC2)OCCO3)cc1 | -0.4% (inactive)
O=C(COC(=O)c1cccc(Br)c1)Nc1cccc2c1C(=O)c1ccccc1C2=O | -9.2% (inactive)
Cc1cc(C)nc(S/C=C/C(=O)c2ccccc2)n1 | 46.1% (active)
Cc1ccc(/C=N/NC(=O)C2=NNC(c3ccccc3)(c3ccccc3)C2)c(O)c1 | 49.2% (active)
COc1cccc(CN(C)CC2CCCN(CCc3ccc(Cl)cc3)C2)c1OC (stereo not drawn) | 3.7% (inactive)
CC(Oc1cccc(Cl)c1)C(=O)Nc1ccc(S(=O)(=O)Nc2ncccn2)cc1 (stereo not drawn) | -1.1% (inactive)
COC(=O)C1=C(C(=O)OC)[C@@H]2N(C)c3ccccc3[C@@]23C[C@@H](C(=O)OC)N(C(C)=O)C3=N1 | 0.7% (inactive)
CC(=O)Nc1nc(C)c(Cc2ccccc2)c(=O)[nH]1 | 4.4% (inactive)
COc1ccc(CCNC(=O)CSc2nc(-c3ccc(OC)c(OC)c3)ccc2C#N)cc1 | 7.6% (inactive)
CC(=NNC(=S)N1CCCCCC1)c1ccccn1 | 19.5% (inactive)
Cc1noc(C)c1C(=O)N(CC(=O)NC1CCCC1)Cc1ccccc1F | -0.5% (inactive)
O=C(C1CC(=O)N(C2CCCCC2)C1)N1CCN(c2ccccc2)CC1 (stereo not drawn) | 37% (active)
O=[N+]([O-])c1c(NCCO)cc(Sc2nc3ccccc3s2)c2nonc12 | 94.3% (active)
CC(NC(=O)Cn1cc(C(F)(F)F)cc(Cl)c1=O)c1ccccc1 (stereo not drawn) | -4.9% (inactive)
O=C(c1ccccc1)C(Cn1cncn1)C(Sc1ccccc1)c1ccccc1 (stereo not drawn) | 5.2% (inactive)
Cc1ccc(CCNC(=O)C2CCN(S(=O)(=O)N3CCCC3)CC2)cc1 | 0.7% (inactive)
Cn1cccc1C(=O)NC(=O)COC(=O)Cc1coc2ccc3ccccc3c12 | -1.2% (inactive)

Compound | inhibition
CCCNC(=O)C1(C)CCN(C(=O)c2cc(F)ccc2C)C1 (stereo not drawn) | 0.9% (inactive)
COc1cccc2sc(N(CCCN(C)C)C(=O)CCS(=O)(=O)c3ccccc3)nc12 | 44.2% (active)
Cc1cc(OCCOc2cccc3cccnc23)c(C)cc1Cl | -1.8% (inactive)
CC(=O)/C(=N\Nc1ccc(Cl)cc1Cl)Sc1cccc2cccnc12 | 46.4% (active)
CCN(CC)CCN1C(=O)C2C(C(=O)Nc3ccc(Br)cc3)C3C=CC2(O3)C1C(=O)NC1CCCCC1 (stereo not drawn) | 7.8% (inactive)
CCN1CCN(c2ccc(S(=O)(=O)N3CCCCC3)cc2NC(=O)c2cccc(NC(C)=O)c2)CC1 | 1.9% (inactive)
COc1cc(SC#N)ccc1N=Cc1c(C)[nH]n(-c2ccc(C)cc2)c1=O | -2% (inactive)
C=CCC1(C#N)C(=S)NC(C)=C(C(=O)OCC)C1c1ccccc1 (stereo not drawn) | -3.2% (inactive)
O=C(NCc1ccccc1)C1c2ccccc2OCC(=O)N1CCCN1CCOCC1 (stereo not drawn) | 3.7% (inactive)
CCN(CC)P(=O)(/C(Cl)=C\Nc1c(C)n(C)n(-c2ccccc2)c1=O)N(CC)CC | 9.1% (inactive)
CC(C)c1c(O)nc(SCCOc2ccc(Cl)cc2)[nH]c1=O | 7.1% (inactive)
CC1CCC(NS(=O)(=O)c2ccc3c(c2)CC(=O)N3)CC1 (stereo not drawn) | -9.8% (inactive)
Cc1cccc(NC(=O)Cn2cc(C(=O)c3ccco3)c3ccccc32)c1 | 4.5% (inactive)
C/C(=N/NC(=O)CCc1ccccc1)c1ccco1 | -3.6% (inactive)
CSCCC(NS(=O)(=O)c1ccc(C)cc1)C(=O)NCCc1c[nH]c2ccccc12 (stereo not drawn) | -6% (inactive)
O=C1C(Cl)=C(Oc2ccccc2)C(=O)c2ccccc21 | 104% (active)
Cc1cccc(NC(=O)c2nc(S(=O)(=O)Cc3ccccc3)ncc2Cl)c1 | 64.6% (active)
CCN(CC)CCn1c(N)c(S(=O)(=O)c2ccccc2)c2nc3ccccc3nc21 | 45.9% (active)
O=C(Nc1ccccc1)c1nnsc1S(=O)(=O)c1ccc(Cl)cc1 | 96.4% (active)
CN(CC(=O)Nc1ccc(F)cc1)CC(=O)Nc1ccc(Cl)c(S(=O)(=O)N2CCOCC2)c1 | -1% (inactive)
CCOC(=O)C(=Cc1ccccc1)C(=O)c1ccccc1 | 24% (inactive)
O=C(NCCc1ccccc1)C1CCC(Cn2c(=O)c3ccccc3n(Cc3cccnc3)c2=O)CC1 (stereo not drawn) | -5.3% (inactive)
CCCCc1nc2ccccc2c(NC(=O)CN2CCN(C)CC2)c1CCC | 2.4% (inactive)
CCOC(=O)C1CCN(C(=O)c2oc3ccc(S(=O)(=O)N4CCCCCC4)cc3c2C)CC1 | -3.5% (inactive)

Compound | inhibition
CCCCc1nc2cc(C(=O)N3CCCCC3CCO)ccc2o1 (stereo not drawn) | 4% (inactive)
Cc1ccc(NC(=O)CCC(=O)N/N=C/c2ccco2)c(C)c1 | -4% (inactive)
O=C(Nc1ccc(S(=O)(=O)N2CCOCC2)cc1)C1CCN(S(=O)(=O)c2ccc(Cl)cc2)CC1 | 0.6% (inactive)
CC(=O)Oc1ccc(Cn2c(C)c(C(=O)NCc3ccc(C#N)cc3)sc2=O)cc1 | 3.1% (inactive)
CCCCS(=O)c1snnc1C (stereo not drawn) | -4.7% (inactive)
Cc1cc(F)ccc1NC(=S)NCCc1ccccc1 | -0.7% (inactive)
O=C(C1CC(=O)N(c2ccc(F)cc2)C1)N1CCN(c2ccccc2)CC1 (stereo not drawn) | 7% (inactive)
CCCc1cc(=O)oc2c(C)c(OC(C)C(=O)NCC(O)c3ccccc3)ccc12 (stereo not drawn) | 2.9% (inactive)
CCOC(=O)N1CCC(Nc2c(NCCCN3CCN(CC)CC3)c(=O)c2=O)CC1 | 8.9% (inactive)
Cc1ccc(S(=O)(=O)CCC(=O)OCC(=O)N(C)Cc2ccccc2)cc1 | 0.4% (inactive)
CCCCn1c(N)c(N(CC(C)C)C(=O)c2cccc(S(=O)(=O)N3CCN(C(C)=O)CC3)c2)c(=O)[nH]c1=O | 1.2% (inactive)
COCCCNC(=S)NC(=O)c1ccc([N+](=O)[O-])cc1 | 75% (active)
CCO[C@H]1OC(C(=O)N2CCN(Cc3ccccc3)CC2)=C[C@@H](c2cn(C(C)=O)c3ccccc23)[C@@H]1CCCO | -0.6% (inactive)
CCOC(=O)N1CCC(N2Cc3cccc(C(=O)Nc4ccc(S(=O)(=O)N(CC)CC)cc4)c3C2=O)CC1 | -2.9% (inactive)
Cc1ccc(N2C(=O)SC(N(CC(=O)O)c3ccc(C)cc3)C2=O)cc1 (stereo not drawn) | 4% (inactive)
Cc1ccc(OCCCCc2c(C)n[nH]c2C)cc1 | -0.7% (inactive)
Cc1oc2cc([N+](=O)[O-])c(O)c([N+](=O)[O-])c2c1C(=O)c1ccc(Br)cc1 | 25.7% (inactive)
CN(C)S(=O)(=O)c1ccc(Cl)c(NC(=O)COC(=O)CC(NC(N)=O)c2ccc(Cl)cc2)c1 (stereo not drawn) | -0.2% (inactive)
CCC(=O)OCCNc1nc(-c2ccccc2)nc2ccccc12 | 40.8% (active)
CC(=O)Nc1cc(-c2ccc(N3CCN(C)CC3)cc2)cn2c(-c3ccc(F)cc3)cnc12 | 89.5% (active)
O=C(CSc1nc2cc3c(cc2c(=O)n1CCC1=CCCCC1)OCO3)NCc1ccco1 | 6.1% (inactive)
COc1ccc(NC(=O)c2oc3ccc(S(=O)(=O)N4CCOCC4)cc3c2C)cc1 | -0.9% (inactive)
Cc1ccc(-c2ccnc3[nH]n(-c4ccccc4)c(=O)c23)cc1 | 12.9% (inactive)
NC(=O)C1(Nc2ccc([N+](=O)[O-])cc2)CCCC1 | 1.8% (inactive)

Compound | inhibition
O=C(OCC(=O)N1CCc2ccccc21)C1CCCN1S(=O)(=O)c1ccc(Cl)cc1 (stereo not drawn) | -11.4% (inactive)
CC1CN(c2cc(=O)n(-c3cccc(Br)c3)c(=O)[nH]2)CC(C)O1 (stereo not drawn) | -4.7% (inactive)
CC(=O)Nc1ccc(S(=O)(=O)NCC2CCC(C(=O)NCCc3ccccc3)CC2)cc1 (stereo not drawn) | 6.1% (inactive)
Cc1ccc(NC(=O)CCC(=O)c2ccc(Br)cc2)cc1 | -2.1% (inactive)
COc1cccc(CC(=NO)c2cccc(OC)c2)c1 | 7.2% (inactive)
CCCC(=O)Nc1ncnc2c1ncn2[C@@H]1O[C@@H]2OP(=O)(O)OC[C@H]2[C@H]1OC(=O)CCC | -1% (inactive)
CC(=O)c1cc(NC(=O)c2ccccc2)c(=O)oc1/C=C/N(C)C | 9.9% (inactive)
Cc1ccc(S(=O)(=O)N2CCOCC2)cc1NC(=O)c1ccncc1 | -5.9% (inactive)
Cc1cccc(CS(=O)(=O)c2ncc(Cl)c(C(=O)Nc3ccc(F)cc3)n2)c1 | 57% (active)
O=C1C=CC(=O)N1c1ccc(N2CCCCC2)cc1 | 74.7% (active)
COc1ccccc1OCCNC(=O)c1cc([N+](=O)[O-])cc([N+](=O)[O-])c1 | -9.6% (inactive)
CC(C)(C)S(=O)(=O)c1ccccc1-c1noc(-c2ccccc2)c1C(N)=O | -0.6% (inactive)
CN1CCC(N(C)S(=O)(=O)c2ccc(NC(=O)c3cccc(C#N)c3)cc2)CC1 | -0.9% (inactive)
CCOCCCN1C(=O)C2C(C(=O)Nc3ccc(OCC)cc3)C3C=CC2(O3)C1C(=O)NC1CCCCC1 (stereo not drawn) | 74.4% (active)
CCCCCCCCCCOC(=O)C[N+](C)(C)CC1CCCCC1O (stereo not drawn) | 57.1% (active)
COc1ccc(C(O)c2nc(-c3ccc(OC)nc3)cs2)cc1 (stereo not drawn) | -1.3% (inactive)
CC(NC(=S)NNS(=O)(=O)c1ccc(C(C)(C)C)cc1)c1ccccc1 (stereo not drawn) | -0.6% (inactive)
COc1cccc(NC(=O)C(=O)c2cn(CC(=O)N3CCOCC3)c3ccccc23)c1 | 6% (inactive)
O=C1CC(c2cccc(F)c2)C2=C(CCCC2=O)N1 (stereo not drawn) | -9.4% (inactive)
O=C(/C=C/Sc1ncn[nH]1)c1ccc(Cl)cc1 | 17.1% (inactive)
CC(=O)N1CCc2c(sc(NC(=O)CCS(=O)(=O)c3ccc(C)cc3)c2C(N)=O)C1 | 8.6% (inactive)
